Biological target: Prolyl endopeptidase-like (Mus musculus) (UniProt Q8C167)
Assay: mouse PREPL enzyme inhibition by screening hits – biochemical, gel-based competitive ABPP, fluorescence, HTS hits, PREPL inhibitor project (AID 624481)
Settings: purified mouse PREPL, at 20 µM, active compounds read high; in the data active means inhibition above about 50%; inactive means the rest

Prolyl endopeptidase-like (Mus musculus), sequence (Q8C167 whole entry, looked up): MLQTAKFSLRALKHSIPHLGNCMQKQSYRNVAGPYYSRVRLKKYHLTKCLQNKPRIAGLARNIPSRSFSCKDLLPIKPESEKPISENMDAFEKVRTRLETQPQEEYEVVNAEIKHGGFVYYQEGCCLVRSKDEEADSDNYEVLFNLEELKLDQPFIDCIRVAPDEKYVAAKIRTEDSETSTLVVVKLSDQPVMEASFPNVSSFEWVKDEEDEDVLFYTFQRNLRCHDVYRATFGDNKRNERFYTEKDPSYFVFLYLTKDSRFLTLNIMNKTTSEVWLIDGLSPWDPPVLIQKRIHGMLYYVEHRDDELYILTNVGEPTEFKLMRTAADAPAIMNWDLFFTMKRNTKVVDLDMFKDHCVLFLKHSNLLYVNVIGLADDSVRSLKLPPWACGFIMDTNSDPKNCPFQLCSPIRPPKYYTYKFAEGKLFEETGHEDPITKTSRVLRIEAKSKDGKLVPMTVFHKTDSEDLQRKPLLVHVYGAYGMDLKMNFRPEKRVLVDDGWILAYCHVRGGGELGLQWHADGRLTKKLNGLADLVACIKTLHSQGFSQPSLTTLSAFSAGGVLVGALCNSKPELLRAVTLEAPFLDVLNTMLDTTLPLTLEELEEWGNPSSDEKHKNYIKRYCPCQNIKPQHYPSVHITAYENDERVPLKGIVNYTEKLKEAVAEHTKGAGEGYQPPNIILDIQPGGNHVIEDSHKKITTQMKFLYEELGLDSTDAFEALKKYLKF

inhibition, inactive:
Cc1ccc(C2=CC(c3ccc(N(C)C)cc3)n3nnnc3N2)cc1 (centres undefined) -77%
C#CCOCCOCCOCCNc1nc(N2CCN(C(=O)CCCCCCCCCCNC(=O)[C@H](CCCCN)n3cc(CCO)nn3)CC2)nc(N2CCN(C(=O)CCCCCCCCCCNC(=O)[C@H](CCCN=C(N)N)n3cc(C[C@@H](C)CC)nn3)CC2)n1 -34%
O=C1N/C(=C/c2ccc(N3CCOCC3)cc2)C(=O)N1Cc1ccc(F)cc1 -30%
c1cncc(N=c2scc(-c3cccc4ccccc34)n2CCCn2ccnc2)c1 -95%
CCN(CC)c1ccc2cc(C(N)=O)c(=NNC(=O)c3ccncc3)oc2c1 -14%
CN(C)c1nc(-c2ccccn2)nnc1-c1ccccc1 -28%
O=C1NC(Cc2c[nH]c3ccccc23)C(=O)N1Cc1ccc(CN2C(=O)NC(Cc3c[nH]c4ccccc34)C2=O)cc1 (centres undefined) 28%
C[C@H]1CN([C@@H](C)CO)C(=O)c2cccc(NS(=O)(=O)c3ccc(Cl)cc3)c2O[C@@H]1CN(C)CC1CCCCC1 -24%
CC(C)C[C@@H]1CN=C(N)N1C[C@@H]1CCCN1C[C@@H](C(C)C)N1C[C@@H](Cc2ccccc2)N(CCc2ccc(Cl)c(Cl)c2)C1=N -72%
COc1ccc(C2CC(c3cccc(OC)c3)n3nc(N)nc3N2)cc1 (centres undefined) -18%
Cc1sc2ncnc(NN=Cc3ccccc3O)c2c1C -89%
O=C(C1=C[C@@H](c2ccc(C(F)(F)F)cc2)C[C@@H](OCCCCO)O1)N1CCN(Cc2ccc3c(c2)OCO3)CC1 -20%
Cc1cc(C)c2nc(C)cc(NN=Cc3ccc(O)cc3)c2c1 -1%
COc1ccc(NC(=O)c2ccc(-c3ccc(-c4noc(C)n4)cc3C)cc2)cc1N1CCN(C)CC1 -16%
CN(C)c1ccc(C(O)P(=O)(OCc2ccccc2)c2ccc(N(C)C)cc2)cc1 (centres undefined) -57%
O=c1[nH]c2ccc(NCc3ccccc3OCc3ccc(Cl)cc3)cc2[nH]1 -43%
COc1ccc(NCc2nc3ccccc3n2CCOc2ccc(C)cc2)cc1 -75%
Cc1ccn2c(Nc3ccc4c(c3)OCO4)c(-c3ccccn3)nc2c1 -41%
Cc1ccccc1C(=O)N1CCN(c2ccc(NC(=O)CSc3ccc(Cl)cc3)cc2)CC1 -27%
CCCCCN=C(N)NN=Cc1c[nH]c2ccc(OC)cc12 -11%
C#CCOCCOCCOCCNc1nc(N2CCN(C(=O)CCCCCCCCCCNC(=O)Cn3cc(CCCCCN)nn3)CC2)nc(N2CCN(C(=O)CCCCCCCCCCNC(=O)Cn3cc(CCCCCN)nn3)CC2)n1 -99%
CCOc1ccc(Nc2c3ccccc3nc3ccccc23)cc1 -58%
O=C(C1=C[C@@H](c2ccc(C(F)(F)F)cc2)C[C@@H](OCc2ccc(CO)cc2)O1)N1CCN(Cc2ccc3c(c2)OCO3)CC1 -49%
Nc1nn(-c2ccccc2)c(N)c1N=Nc1ccccc1 -16%
